Here are results for 34 compounds from the supplement of paper PMC10127200.

SMILES strings stand for the structures. Counter-ions that a name gives are not always drawn.

The first assay has as its system 786-O. Kind of assay: Euclidean distance of Cell Painting phenotypic profile (signed KS, 77 features) to DMSO centroid (dimensionless distance); 5 or 10 uM (library dependent); higher = stronger phenotypic change vs DMSO (phenoactivity). The following applies: 48 h. The essentials:
(§1)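 Phenoactivity is computed as Euclidean distance to the median vehicle profile. The profiles, drawn from 77 Harmony features scored as signed Kolmogorov-Smirnov statistics versus same-plate vehicle wells, were corrected for plate position, correlation-weighted and replicate-averaged at the top dose. Stained cells were imaged confocally at 20X (9 fields/well) after 48 h with library compounds at 10 or 5 uM, 0.1% DMSO final, in five cancer lines and a healthy fibroblast line.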
Take `Cc1ccnc(NS(=O)(=O)c2ccc(N)cc2)n1` [Sulfamerazine]: the Euclidean distance came to 1.24.
Compound `CCNC(=O)c1[nH]nc(-c2cc(Cl)c(O)cc2O)c1-c1ccc(OC)cc1` returned an Euclidean distance of 2.94.
On the same count and under the same terms, with `CC[C@@H]1C(=O)OC[C@@H]1Cc1cncn1C` [Pilocarpine HCl] the figure was 1.14; with `C[C@H]1O[C@@H](n2cc(F)c(=O)[nH]c2=O)[C@H](O)[C@@H]1O` [Doxifluridine], 0.747; with `Cc1ccccc1C(=O)Nc1ccc(C(=O)N2CCCC(O)c3cc(Cl)ccc32)c(C)c1` (centres undefined) [Tolvaptan], 1.6.
`C[C@@H](N)[C@H]1CC[C@H](C(=O)Nc2ccncc2)CC1`: the Euclidean distance is 3.12.
Still for that read-out and setting: the value for `CC(CCc1ccccc1)NCC(O)c1ccc(O)c(C(N)=O)c1` (centres undefined) [Labetalol HCl] was 1.08.

The next assay has as its system A549. The assay is described as above. The settings on record: 48 h. In short, it runs like this:
as §1
For the compound `C#C[C@]1(O)CC[C@H]2[C@@H]3CCc4cc(OC)ccc4[C@H]3CC[C@@]21C` [Mestranol], the Euclidean distance was determined as 0.814.
The same measure, in the same setting: with `CCCC1CC(C(=O)NC(C(C)Cl)C2OC(SC)C(O)C(O)C2O)N(C)C1` (centres undefined) [Clindamycin alcoholate] the figure was 0.413; with `Nc1nc(=O)c2nc(CNc3ccc(C(=O)N[C@@H](CCC(=O)O)C(=O)O)cc3)cnc2[nH]1` [Folic acid], 0.776; with `Cc1ccc(NCCCc2ccccc2)c(N)c1`, 0.572.
Compound `COC(=O)N[C@H](C(=O)N1CCC[C@H]1c1nc(-c2ccc3c(c2)O[C@@H](c2ccccc2)n2c-3cc3cc(-c4c[nH]c([C@@H]5CCCN5C(=O)[C@@H](NC(=O)OC)C(C)C)n4)ccc32)c[nH]1)C(C)C` [Elbasvir] displayed an Euclidean distance of 1.94.
The same measure, in the same setting: the value for `O=c1ccn([C@@H]2O[C@H](COP(=O)(O)OP(=O)(O)OP(=O)(O)OP(=O)(O)OC[C@H]3O[C@@H](n4ccc(=O)[nH]c4=O)[C@H](O)[C@@H]3O)[C@@H](O)[C@H]2O)c(=O)[nH]1` [Diquafosol Tetrasodium] was 0.68; that for `O=C1Nc2ccccc2C1=O` [Isatin] was 1.21; that for `CC1(C)NC(=O)N(c2ccc([N+](=O)[O-])c(C(F)(F)F)c2)C1=O` [Nilutamide] was 0.753.
On the same count and under the same terms, with `CC12CCC(CC1=O)C2(C)C` (centres undefined) [Camphor] the figure was 0.742; with `CCCCc1nc(Cl)c(CO)n1Cc1ccc(-c2ccccc2-c2nnn[nH]2)cc1` [Losartan Potassium (DuP 753)], 0.621; with `C[C@@H]1C[C@H]2[C@@H]3CCC4=CC(=O)C=C[C@]4(C)[C@@]3(F)[C@@H](O)C[C@]2(C)[C@@]1(O)C(=O)CO` [Dexamethasone (DHAP)], 2.32.
The same measure, in the same setting: with `O=C(NC1CCOCC1)c1ccc(-c2cc(-c3c[nH]nc3-c3ccccn3)ccn2)cc1` the figure was 0.965; with `COC(=O)Nc1nc2cc(Sc3ccccc3)ccc2[nH]1` [Fenbendazole], 2.78; with `CS(=O)(=O)c1ccc(-c2cnc(N)c(C(=O)Nc3ccccc3)n2)cc1`, 2.05.
For `CC(C)(Oc1ccc(C(=O)c2ccc(Cl)cc2)cc1)C(=O)O` [Fenofibric acid], the Euclidean distance was 1.24.
In turn, `Cc1[nH]c(/C=C2\C(=O)Nc3ccccc32)c(C)c1CCC(=O)O` [TSU-68 (SU6668. Orantinib)] returned an Euclidean distance of 0.699.
The same measure, in the same setting: with `CNC[C@H](O)c1cccc(O)c1` [Phenylephrine HCl] the figure was 0.809; with `CCCCCOc1ccccc1/C(=C\SC)n1ccnc1` [Neticonazole Hydrochloride], 1.44.
On to `NC[C@H](O)c1ccc(O)c(O)c1` [Noradrenaline bitartrate monohydrate], for which the Euclidean distance was 0.515.
Still for that read-out and setting: with `CC(C)(O)c1ccccc1CC[C@@H](SCC1(CC(=O)O)CC1)c1cccc(/C=C/c2ccc3ccc(Cl)cc3n2)c1` [Montelukast Sodium] the figure was 0.527.
The same measure, in the same setting: with `CN1CCN(CCOc2cc(OC3CCOCC3)c3c(Nc4c(Cl)ccc5c4OCO5)ncnc3c2)CC1` [Saracatinib (AZD0530)] the figure was 3.83.
Same read-out and setting: the value for `O=C(Nc1cccnc1)N1CCC(Cc2cccc(Oc3ccc(C(F)(F)F)cn3)c2)CC1` was 1.34; that for `Nc1nc(NC2CC2)c2ncn([C@H]3C=C[C@@H](CO)C3)c2n1` [Abacavir] was 0.752.
With `C=C1/C(=C\C=C2/CCC[C@]3(C)[C@@H]([C@H](C)/C=C/[C@H](C)C(C)C)CC[C@@H]23)C[C@@H](O)C[C@@H]1O` [Doxercalciferol], the Euclidean distance was found to be 1.49.
The same measure, in the same setting: the value for `C=C1CC/C=C(/C)CC[C@@H]2[C@@H]1CC2(C)C` [Œ≤-Caryophyllene] was 0.652; that for `NCc1ccc(S(N)(=O)=O)cc1` [Mafenide Acetate] was 0.744.
Same read-out and setting: the value for `Nc1nc(F)nc2c1ncn2[C@@H]1O[C@H](COP(=O)(O)O)[C@@H](O)[C@@H]1O` [Fludarabine Phosphate] was 2.48.
